These results are taken from PubChem BioAssay.

Structures are written as SMILES. Activity calls are given as the source filed them.

One assay can be described thus: plasmodial surface anion channel blockers, osmotic lysis – cell-based, P. falciparum Indochina, OD700, 2 h, primary screen (AID 1155).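 Also: lysis reports solute entry through the parasite surface anion channel PSAC.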 To be noted: P. falciparum Indochina infected erythrocytes, higher = more signal, called active from +8 up or from −8 down.
For `OCCCC1=CC(c2ccc(CN3CCCC3)cc2)N(Cc2cc3c(cc2Br)OCO3)CC1` (stereo not given), the z-score was 0.63 (inactive).

As to `CC(c1ccccc1)C(O)C1C=CC2C(=O)N(C)C(=O)C2N1Nc1ccccc1` (stereo not given), the z-score is 0.782 (inactive).

Turning to `CC(C)N1C(=O)C[C@@](C(=O)O)(c2ccc([N+](=O)[O-])cc2)[C@H]1c1ccc(CO)cc1`, the z-score was 0.654 (inactive).

Turning to `CCCC#C[Si](O[C@H](CC)c1cn([C@H](C)c2ccccc2)nn1)(C(C)C)C(C)C`, the z-score was 1.05 (inactive).

The nature of another assay: changes in parasitized red cell lysis, either direction – P. falciparum Indochina, OD700, 3 h, PSAC antagonist project, primary screen (AID 1156). To be noted: P. falciparum-infected erythrocytes, osmotic lysis, higher = more signal, called active from +8 up or from −8 down.
On to `CC1CC/C=C\[C@H]2OC34C=CCN(C(C)C)C(=O)[C@H]3N(CCO)C(=O)[C@@H]4C2C(=O)O1` (stereo not given in full), for which the z-score was -0.285 (inactive).

In the case of `C=C(/C(=C/C[C@H](OC(=O)c1ccncc1)c1ccc(CO)o1)c1cnc2ccccc2c1)C(C)C`, the z-score is 1.47 (inactive).

For `Cc1ccc(F)cc1S(=O)(=O)N[C@@H]1CCN(Cc2ccc(Br)cc2)C1`, the z-score is 0.759 (inactive).

With `CN1C2C=C(CCCO)C(C3C(=O)N(C(N)=O)C(=O)C32)C1C1CC1` (stereo not given), the z-score was -0.624 (inactive).

As for `Cc1ccc(S[C@]2(C(=O)O)CC(=O)N(C3CCCCC3)[C@@H]2c2ccc(CO)cc2I)cc1`, the z-score was 0.796 (inactive).

With `COCCOC(=O)N1C(=O)[C@@]2(c3cc(C#CC4(O)CCCCCC4)ccc31)[C@H](C(=O)N1CCc3cc(OC)c(OC)cc3C1)[C@H]1C(=O)O[C@H](c3ccccc3)[C@H](c3ccccc3)N1[C@@H]2c1ccc(OCCO)cc1`, the z-score was 1.41 (inactive).

`COC(=O)[C@@]1(Cc2ccc(OC)cc2)[C@H]2c3cc(C(=O)N4CCCC4)n(CCc4c[nH]c5ccc(O)cc45)c3C[C@H]2CN1C(=O)c1ccccc1`: the z-score is 1.27 (inactive).

For the compound `CN(C)C(=O)[C@]1(CCC(=O)OC(C)(C)C)N=C(c2ccc(OCCCO)cc2)O[C@@H]1c1ccccc1CN=[N+]=[N-]`, the z-score was 2.29 (inactive).

`CCOC(=O)C1=CC[C@@H](c2ccccc2)N(S(=O)(=O)c2ccc(C)cc2)[C@H]1c1ccccc1`: the z-score was 0.369 (inactive).

In the case of `NC(=O)[C@H]1[C@@H]2C(=O)O[C@@H](c3ccccc3)[C@@H](c3ccccc3)N2[C@@H](c2ccc(OCCO)cc2)[C@]12C(=O)Nc1ccc(C#CCCO)cc12`, the z-score is -1.02 (inactive).

With `CCCCCCCCCC(O)C1C=CC2C(=O)N(c3ccccc3)C(=O)C2N1Nc1cc(OC)c(OC)c(OC)c1` (stereo not given), the z-score was -0.372 (inactive).

For `COc1cc(OC)c(C(O)C2C=CC3C(=O)N(Cc4ccccc4)C(=O)C3N2n2cnnc2)cc1Br` (stereo not given), the z-score is 1.34 (inactive).

On to `O=C1O[C@@H](c2ccccc2)[C@@H](c2ccccc2)N2[C@@H](c3ccc(OCCO)cc3)[C@]3(C(=O)Nc4ccc(C#CC5=CCCCC5)cc43)[C@@H](C(=O)NC[C@H](O)c3ccccc3)[C@H]12`, for which the z-score is -0.607 (inactive).

On to `CC(C)[Si](C#CCCCC#N)(O[C@H](c1ccccc1)c1cn(Cc2ccccc2)nn1)C(C)C`, for which the z-score is 0.866 (inactive).

Turning to `CC1=C2[C@@H](CCc3ccccc3)OB(O)C[C@@H]2[C@@H]2C(=O)N(C)C(=O)[C@@H]2C1`, the z-score is -0.249 (inactive).

Regarding `COc1ccc([Si](C)(C)[C@H]2[C@H](CC(=O)N(CCO)Cc3ccccc3)O[C@@]3(C(=O)N(C)c4c(Br)cc(C)cc43)[C@@H]2C)cc1`, the z-score is 0.0319 (inactive).

Turning to `C=CC[C@@]1(C(=O)NCCCOC)N=C(c2ccc(OCCCO)cc2)O[C@@H]1c1ccccc1N=[N+]=[N-]`, the z-score is 1.93 (inactive).

For the compound `COC(=O)C(CC#Cc1ccc2c(c1)[C@]1(C(=O)N2)[C@H](c2ccc(O)cc2)N2[C@H](c3ccccc3)[C@H](c3ccccc3)OC(=O)[C@H]2[C@@H]1C(=O)NC[C@H](O)c1ccccc1)C(=O)OC`, the z-score was -0.876 (inactive).

Turning to `COc1ccc([Si](C)(C)[C@H]2[C@H](CC(=O)N3Cc4ccccc4C[C@H]3CO)O[C@@]3(C(=O)N(Cc4ccc(N5CCOC5=O)cc4)c4ccccc43)[C@@H]2C)cc1`, the z-score was 0.863 (inactive).

As for `COC(=O)c1c(CC[C@@H](CO)NC(=O)N[C@@H](C)Cn2cc(-c3ccccn3)nn2)oc(C(C)=O)c1C(=O)OC`, the z-score is 0.613 (inactive).

For `COCC(=C=CC[C@H](O)c1ccc(OCCO)cc1)CCO`, the z-score was 0.934 (inactive).

As for `N[C@@H](Cc1ccccc1)C(=O)NCc1cn(Cc2ccccc2)nn1`, the z-score was -0.0107 (inactive).

For `CCOC(=O)C[C@H]1[C@H](OC(=O)Cc2ccc3c(c2)OCO3)[C@@H](NC(=O)c2ccc3ccccc3n2)c2cc(OCCCO)ccc2N1C(=O)c1ccccc1`, the z-score was -0.576 (inactive).

For `CC(CO)N1C(=O)[C@]2(C)C3C(=O)OCCC/C=C\[C@H]3OC23C=CCN(c2ccc(Cl)cc2)C(=O)[C@@H]13` (stereo not given in full), the z-score was 1.94 (inactive).

For the compound `CC(=O)NCCCC[C@@H]1NC(=O)[C@@H]2C[C@H](C(=O)NCCCCCN)[C@H](c3ccc(O)cc3)N2C1=O`, the z-score was 0.45 (inactive).

`COC(=O)[C@@]1(Cc2ccccc2)[C@H]2c3cc(C(=O)N(C)C)n(Cc4ccc(C)o4)c3C[C@H]2CN1C(=O)c1ccccc1`: the z-score is 0.541 (inactive).

In the case of `CCCC[C@@H](O)C1=C(COc2ccccc2)C[C@H]2C(=O)N(Cc3ccccc3)C(=O)[C@H]2[C@H]1CO`, the z-score was -1.11 (inactive).

With `COC(=O)C1(CC(C)C)C=C2C(=C(c3ccccc3)C(=O)C2C)CN1` (stereo not given), the z-score is 0.806 (inactive).

As for `COc1ccc(CCNC(=O)[C@@]2(c3ccc([N+](=O)[O-])cc3)CC(=O)N(C3CCCCC3)[C@@H]2c2ccc(CO)cc2)cc1`, the z-score was 1.03 (inactive).

As for `COCCCNC(=O)[C@@]1(Sc2ccc(C)cc2)CC(=O)N(C2Cc3ccccc3C2)[C@@H]1c1ccc(CO)cc1`, the z-score was 1.03 (inactive).

Take `CS(=O)(=O)CCOC(=O)C1=CC(c2ccc(CO)cc2)=CC(C2CC2)N(Cc2sc3ccccc3c2Cl)C=C1C(=O)OCCS(C)(=O)=O` (stereo not given): the z-score was 0.239 (inactive).

As for `C=CCOC(=O)[C@@H]1[C@H]2C(=O)O[C@H](c3ccccc3)[C@H](c3ccccc3)N2[C@H](c2ccc(OCCOC(=O)[C@@H]3C[C@@H]4C(=O)N[C@@H](CCCC[N+](C)(C)C)C(=O)N4[C@@H]3c3ccc(O)cc3)cc2)[C@@]12C(=O)Nc1ccc(I)cc12`, the z-score is 3.11 (inactive).

Take `OCCCC1=CC(c2ccc(CN3CCCC3)cc2)N(Cc2cc3c(cc2Br)OCO3)CC1` (stereo not given): the z-score is 0.795 (inactive).

Turning to `CC(c1ccccc1)C(O)C1C=CC2C(=O)N(C)C(=O)C2N1Nc1ccccc1` (stereo not given), the z-score was -0.0204 (inactive).

Take `CC(C)N1C(=O)C[C@@](C(=O)O)(c2ccc([N+](=O)[O-])cc2)[C@H]1c1ccc(CO)cc1`: the z-score was 0.415 (inactive).

Take `CCCC#C[Si](O[C@H](CC)c1cn([C@H](C)c2ccccc2)nn1)(C(C)C)C(C)C`: the z-score is -0.302 (inactive).
